In PubChem BioAssay (EPA / NIEHS):
Active and inactive are the calls of the source. The calls were made as follows: active = hit-call score of the fitted dose curve at least 0.9, where 1 is the maximum; inactive = score below 0.9.

Legend:
[1] = BSK_KF3CT_SRB: Viability Assessment in the BioMAP Diversity Plus: KF3CT Assay (AID 2283069); details: primary human keratinocytes with fibroblasts;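 also: total protein by sulforhodamine B staining as a cytotoxicity measure; read 24 h after compound addition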
In short: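 SRB read-out at 560 nm (0.1% stain, TCA-fixed cells) gauges overt cytotoxicity in a human skin keratinocyte–fibroblast co-culture 24 h post-dosing. Signal change was fitted bidirectionally relative to DMSO control.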

[2] = read-out: Interleukin-1 alpha (IL1a), IL1A (gene 3552); test: BSK_KF3CT_IL1a: BioMAP Diversity Plus: KF3CT Assay for Interleukin-1 alpha (IL1a) Biomarker Activity (AID 2283070); details: primary human keratinocytes with fibroblasts; actives raise or lower the signal
In short: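 Primary skin co-culture (keratinocytes, foreskin fibroblasts), 24 h exposure; ELISA for IL-1a; bidirectional curve fit vs DMSO.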

[3] = read-out: TIMP metallopeptidase inhibitor 2 (TIMP2), TIMP2 (gene 7077); test: BSK_KF3CT_TIMP2: BioMAP Diversity Plus: KF3CT Assay for TIMP metallopeptidase inhibitor 2 (TIMP2) Biomarker Activity (AID 2283071); details: primary human keratinocytes with fibroblasts; actives raise or lower the signal
In short: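 Chemicals were dosed onto human skin primary co-cultures of keratinocytes and foreskin fibroblasts, and TIMP-2 was measured by ELISA after 24 hours. Activity in either direction was fitted relative to DMSO.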

[4] = read-out: Transforming growth factor beta 1 (TGFb1), TGFB1 (gene 7040); test: BSK_KF3CT_TGFb1: BioMAP Diversity Plus: KF3CT Assay for Transforming growth factor beta 1 (TGFb1) Biomarker Activity (AID 2283072); details: primary human keratinocytes with fibroblasts; actives raise or lower the signal
In short: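 KF3CT co-culture (keratinocytes + fibroblasts), 24 h exposure → TGF-b1 ELISA → bidirectional fit, DMSO = baseline. Parallel SRB total-protein staining (0.1% SRB, 10% TCA fixation, 560 nm) for cytotoxicity.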

[5] = read-out: C-C motif chemokine 2 (Homo sapiens) (UniProt P13500); test: BSK_KF3CT_MCP1: BioMAP Diversity Plus: KF3CT Assay for Monocyte Chemoattractant Protein 1 (MCP1/CCL2) Biomarker Activity (AID 2283073); details: primary human keratinocytes with fibroblasts; actives raise or lower the signal
In short: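 Human keratinocyte plus foreskin fibroblast primary co-culture exposed to chemical for 24 h. MCP-1 levels measured by ELISA. Bidirectional curve fitting relative to DMSO negative control as baseline.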

[6] = read-out: Matrix Metallopeptidase 9 (MMP9), MMP9 (gene 4318); test: BSK_KF3CT_MMP9: BioMAP Diversity Plus: KF3CT Assay for Matrix Metallopeptidase 9 (MMP9) Biomarker Activity (AID 2283074); details: primary human keratinocytes with fibroblasts; actives raise or lower the signal;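 as to AC50: MMP9 protein level quantified by ELISA in the co-culture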
In short: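 ELISA read-out of MMP-9 at 24 h post-dosing in a co-culture of human skin keratinocytes and foreskin fibroblasts. Gain or loss of signal was fitted in both directions against DMSO.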

[7] = read-out: urokinase plasminogen activator (uPA), PLAU (gene 5328); test: BSK_KF3CT_uPA: BioMAP Diversity Plus: KF3CT Assay for urokinase plasminogen activator (uPA) Biomarker Activity (AID 2283075); details: primary human keratinocytes with fibroblasts; actives raise or lower the signal
In short: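 Skin co-culture (keratinocytes + foreskin fibroblasts), human primary; 24 h post-dose; uPA by ELISA; gain/loss fit vs DMSO baseline.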

[8] = read-out: CD40, CD40 (gene 958); test: BSK_LPS_CD40: BioMAP Diversity Plus: LPS Assay for CD40 Biomarker Activity (AID 2283076); details: primary human HUVEC with PBMC; actives raise or lower the signal
In short: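 Primary human umbilical vein endothelial cells co-cultured with peripheral blood mononuclear cells, LPS-stimulated, were dosed with chemical and read 24 h later. CD40 levels were measured by ELISA and fitted bidirectionally against DMSO as negative control and baseline.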

[9] = read-out: E-selectin (Homo sapiens) (UniProt P16581); test: BSK_LPS_Eselectin: BioMAP Diversity Plus: LPS Assay for Eselectin Biomarker Activity (AID 2283077); details: primary human HUVEC with PBMC; actives raise or lower the signal
In short: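 Human umbilical vein endothelial cells co-cultured with peripheral blood mononuclear cells under LPS stimulation; E-selectin measured by ELISA 24 h after chemical dosing. Activity fitted bidirectionally against DMSO as negative control and baseline.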

[10] = read-out: Interleukin-8 (IL8), CXCL8 (gene 3576); test: BSK_LPS_IL8: BioMAP Diversity Plus: LPS Assay for Interleukin-8 (IL8) Biomarker Activity (AID 2283078); details: primary human HUVEC with PBMC; actives raise or lower the signal
In short: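 Human umbilical vein endothelial cells co-cultured with PBMC were stimulated with LPS; IL-8 levels were measured by ELISA 24 h after chemical dosing. Activity was fitted bidirectionally against DMSO as negative control and baseline.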

[11] = BSK_LPS_SRB: Viability Assessment in the BioMAP Diversity Plus: LPS Assay (AID 2283079); details: primary human HUVEC with PBMC;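 also: total protein by sulforhodamine B absorbance as a cytotoxicity measure; measured one day after compound addition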
In short: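 Human umbilical vein endothelial cells co-cultured with PBMC (LPS system) were dosed for 24 h. Total protein was stained with 0.1% sulforhodamine B after 10% TCA fixation, read at 560 nm, and fitted bidirectionally against DMSO baseline.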

[12] = read-out: Interleukin-1 alpha (IL1a), IL1A (gene 3552); test: BSK_LPS_IL1a: BioMAP Diversity Plus: LPS Assay for Interleukin-1 alpha (IL1a) Biomarker Activity (AID 2283080); details: primary human HUVEC with PBMC; actives raise or lower the signal
In short: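 Human umbilical vein endothelial cells co-cultured with peripheral blood mononuclear cells were LPS-stimulated and exposed to test chemicals for 24 h. IL-1 alpha was quantified by ELISA, with bidirectional curve fitting against DMSO as the negative control and baseline.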

[13] = read-out: Monocyte Chemoattractant Protein-1 (MCP1), CCL2 (gene 6347); test: BSK_LPS_MCP1: BioMAP Diversity Plus: LPS Assay for Monocyte Chemoattractant Protein-1 (MCP1) Biomarker Activity (AID 2283081); details: primary human HUVEC with PBMC; actives raise or lower the signal;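 as to AC50: secreted MCP-1 protein quantified by ELISA in culture supernatant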
In short: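 HUVEC plus PBMC co-culture (human primary cells, LPS system) exposed to test chemical for 24 h; MCP-1 measured by ELISA. Bidirectional curve fitting against DMSO baseline; parallel SRB total-protein staining flags overt cytotoxicity.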

[14] = BSK_LPS_PGE2: BioMAP Diversity Plus: LPS Assay for Prostaglandin E2 (PGE2) Biomarker Activity (AID 2283082); details: primary human HUVEC with PBMC; actives raise or lower the signal;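 as to AC50: secreted prostaglandin E2 measured by ELISA in LPS-stimulated co-culture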
In short: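 Compounds were added to the LPS co-culture of endothelium and PBMC, and PGE2 was measured by ELISA after 24 h. Responses in either direction were fitted with DMSO as baseline.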

[15] = read-out: Macrophage colony-stimulating factor (MCSF), CSF1 (gene 1435); test: BSK_LPS_MCSF: BioMAP Diversity Plus: LPS Assay for Macrophage colony-stimulating factor (MCSF) Biomarker Activity (AID 2283083); details: primary human HUVEC with PBMC; actives raise or lower the signal
In short: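 Human umbilical vein endothelial cells co-cultured with peripheral blood mononuclear cells were exposed to compound for 24 h. M-CSF levels were measured by ELISA, and bidirectional curve fitting used DMSO as the negative control and baseline.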

[16] = read-out: Tissue Factor, F3 (gene 2152); test: BSK_LPS_TissueFactor: BioMAP Diversity Plus: LPS Assay for Tissue Factor Biomarker Activity (AID 2283084); details: primary human HUVEC with PBMC; actives raise or lower the signal
In short: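 Human umbilical vein endothelial cells co-cultured with peripheral blood mononuclear cells were dosed and stimulated with LPS. Cell-surface CD142 was quantified by ELISA at 24 h. Activity was fitted bidirectionally against DMSO baseline.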

[17] = read-out: Tumor necrosis factor (Homo sapiens) (UniProt P01375); test: BSK_LPS_TNFa: BioMAP Diversity Plus: LPS Assay for Tumour Necrosis Factor alpha (TNFa) Biomarker Activity (AID 2283085); details: primary human HUVEC with PBMC; actives raise or lower the signal;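 as to AC50: TNFa protein level quantified by ELISA in the co-culture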
In short: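 Cells (umbilical vein endothelium plus peripheral blood mononuclear cells) were dosed with chemical, incubated 24 h, then TNFa was quantified by ELISA; values derive from bidirectional fitting with DMSO as baseline.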

[18] = read-out: Vascular cell adhesion molecule 1 (VCAM1), VCAM1 (gene 7412); test: BSK_LPS_VCAM1: BioMAP Diversity Plus: LPS Assay for Vascular cell adhesion molecule 1 (VCAM1) Biomarker Activity (AID 2283086); details: primary human HUVEC with PBMC; actives raise or lower the signal
In short: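 Cells are dosed in an LPS-stimulated endothelial/mononuclear co-culture and, after 24 h, VCAM-1 is quantified by ELISA. Activity in either direction is fitted relative to the DMSO negative control.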

[19] = read-out: CD38, CD38 (gene 952); test: BSK_SAg_CD38: BioMAP Diversity Plus: SAg Assay for CD38 Biomarker Activity (AID 2283087); details: primary human HUVEC with PBMC; actives raise or lower the signal
In short: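 CD38 quantified by ELISA (fluorescence) in a superantigen-activated endothelial cell–PBMC co-culture at 24 h post-dose. Activity fitted in both directions relative to DMSO; parallel SRB and Alamar Blue cytotoxicity read-outs.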

[20] = read-out: CD40, CD40 (gene 958); test: BSK_SAg_CD40: BioMAP Diversity Plus: SAg Assay for CD40 Biomarker Activity (AID 2283088); details: primary human HUVEC with PBMC; actives raise or lower the signal
In short: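 Human umbilical vein endothelial cells co-cultured with PBMC; CD40 levels measured by ELISA with fluorescence read-out 24 h after chemical dosing. Gain or loss of signal fitted bidirectionally against DMSO baseline.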

Chain of Tumor necrosis factor (Homo sapiens) (P01375 whole entry, looked up): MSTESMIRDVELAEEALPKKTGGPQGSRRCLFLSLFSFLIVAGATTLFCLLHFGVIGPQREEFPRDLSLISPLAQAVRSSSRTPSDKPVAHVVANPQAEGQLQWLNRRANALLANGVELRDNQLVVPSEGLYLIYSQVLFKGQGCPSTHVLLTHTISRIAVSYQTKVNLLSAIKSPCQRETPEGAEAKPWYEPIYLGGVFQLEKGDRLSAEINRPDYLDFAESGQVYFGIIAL
Chain of E-selectin (Homo sapiens) (P16581 whole entry, looked up): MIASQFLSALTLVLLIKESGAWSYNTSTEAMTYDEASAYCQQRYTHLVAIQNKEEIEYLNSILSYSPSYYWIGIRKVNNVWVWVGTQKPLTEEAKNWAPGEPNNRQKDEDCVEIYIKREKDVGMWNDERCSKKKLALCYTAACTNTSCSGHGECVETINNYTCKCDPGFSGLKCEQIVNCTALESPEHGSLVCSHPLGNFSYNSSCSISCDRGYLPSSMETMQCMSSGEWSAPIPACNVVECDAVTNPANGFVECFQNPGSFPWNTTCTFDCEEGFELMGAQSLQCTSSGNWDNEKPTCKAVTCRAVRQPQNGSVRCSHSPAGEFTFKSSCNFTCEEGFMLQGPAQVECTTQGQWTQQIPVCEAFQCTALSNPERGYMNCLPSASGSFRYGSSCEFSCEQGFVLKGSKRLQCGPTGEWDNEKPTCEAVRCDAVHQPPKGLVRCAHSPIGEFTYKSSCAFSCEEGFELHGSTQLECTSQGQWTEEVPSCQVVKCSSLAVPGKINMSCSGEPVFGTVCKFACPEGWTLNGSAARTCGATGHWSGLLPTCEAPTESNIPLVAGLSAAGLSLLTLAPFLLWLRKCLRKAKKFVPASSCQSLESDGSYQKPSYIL

**Q.** Which results are given for `C[C@@H]1C[C@@H]([C@H](O)CC2CC(=O)NC(=O)C2)C(=O)[C@@H](C)C1`?
**A.** AC50 [1]: 11.6 µM (active); AC50 [2]: 31.2 µM (active); AC50 [3]: 8.4 µM (active); AC50 [4]: 2.79 µM (active); AC50 [5]: 0.991 µM (active); AC50 [6]: 4.67 µM (active); AC50 [7]: 13.2 µM (active); AC50 [8]: 3.35 µM (active); AC50 [9]: 1.77 µM (active); AC50 [10]: 6.73 µM (active); AC50 [11]: 6.14 µM (active); AC50 [12]: 5.63 µM (active); AC50 [13]: 7.05 µM (active); AC50 [14]: 5.67 µM (active); AC50 [15]: 4.48 µM (active); AC50 [16]: 17.9 µM (active); AC50 [17]: 7.89 µM (active); AC50 [18]: 9.45 µM (active); AC50 [19]: 6.11 µM (active); AC50 [20]: 2.6 µM (active)

**Q.** What does the source list for `Oc1ccc(-c2ccccc2)cc1`?
**A.** outcome [1]: inactive; AC50 [2]: 11.5 µM (active); outcome [3]: inactive; outcome [4]: inactive; AC50 [5]: 0.016 µM (active); outcome [6]: inactive; outcome [7]: inactive; outcome [8]: inactive; outcome [9]: inactive; outcome [10]: inactive; outcome [11]: inactive; outcome [12]: inactive; outcome [13]: inactive; outcome [14]: inactive; outcome [15]: inactive; outcome [16]: inactive; outcome [17]: inactive; outcome [18]: inactive; outcome [19]: inactive

**Q.** Which outcome [1] does the source give for `O=[N+]([O-])c1ccc2c3c(cccc13)CC2` here?
**A.** The outcome was “inactive”.

**Q.** What about the outcome [2] of the same molecule?
**A.** Its outcome is “inactive”.

**Q.** And the AC50 [3]?
**A.** The AC50 was 11.4 µM (active).

**Q.** What about the outcome [4] of the same molecule?
**A.** The outcome was “inactive”.

**Q.** What about the outcome [5] of the same molecule?
**A.** Its outcome is “inactive”.

**Q.** And the outcome [6]?
**A.** Its outcome is “inactive”.

**Q.** And the outcome [7]?
**A.** The outcome was “inactive”.

**Q.** And the outcome [8]?
**A.** Its outcome is “inactive”.

**Q.** And the outcome [9]?
**A.** The outcome was “inactive”.

**Q.** What about the outcome [10] of the same molecule?
**A.** The outcome was “inactive”.

**Q.** What about the outcome [11] of the same molecule?
**A.** The outcome was “inactive”.

**Q.** And the outcome [12]?
**A.** The outcome was “inactive”.

**Q.** What about the outcome [13] of the same molecule?
**A.** Its outcome is “inactive”.

**Q.** And the outcome [15]?
**A.** Its outcome is “inactive”.

**Q.** What about the outcome [16] of the same molecule?
**A.** Its outcome is “inactive”.

**Q.** What about the outcome [17] of the same molecule?
**A.** The outcome was “inactive”.

**Q.** What about the outcome [18] of the same molecule?
**A.** Its outcome is “inactive”.

**Q.** And the AC50 [19]?
**A.** The AC50 was 20 µM (active).

**Q.** With `BrCCBr` as the molecule, how does the outcome [1] read?
**A.** The outcome was “inactive”.

**Q.** What about the outcome [2] of the same molecule?
**A.** Its outcome is “inactive”.

**Q.** And the outcome [3]?
**A.** Its outcome is “inactive”.

**Q.** What about the outcome [4] of the same molecule?
**A.** The outcome was “inactive”.

**Q.** What about the outcome [5] of the same molecule?
**A.** The outcome was “inactive”.

**Q.** And the outcome [6]?
**A.** The outcome was “inactive”.

**Q.** What about the outcome [7] of the same molecule?
**A.** The outcome was “inactive”.

**Q.** And the outcome [8]?
**A.** Its outcome is “inactive”.

**Q.** What about the outcome [9] of the same molecule?
**A.** The outcome was “inactive”.

**Q.** And the outcome [10]?
**A.** The outcome was “inactive”.

**Q.** And the outcome [11]?
**A.** Its outcome is “inactive”.

**Q.** What about the outcome [12] of the same molecule?
**A.** Its outcome is “inactive”.

**Q.** What about the outcome [13] of the same molecule?
**A.** The outcome was “inactive”.

**Q.** What about the outcome [14] of the same molecule?
**A.** Its outcome is “inactive”.

**Q.** And the outcome [15]?
**A.** Its outcome is “inactive”.

**Q.** And the outcome [16]?
**A.** Its outcome is “inactive”.

**Q.** What about the outcome [17] of the same molecule?
**A.** Its outcome is “inactive”.

**Q.** What about the outcome [18] of the same molecule?
**A.** Its outcome is “inactive”.

**Q.** What about the outcome [19] of the same molecule?
**A.** Its outcome is “inactive”.
